Screening results as filed in PubChem.
This excerpt belongs to a sample that is enriched for hits.
VHR inh color – blocks the human dual specificity phosphatase VHR1; P51452; recombinant VHR phosphatase, colorimetric substrate read-out; inhibition, % at 20 µM; hit rate 0.7% among 50,000; in the data active = inhibition above about 60%
Target sequence (P51452 whole entry, looked up): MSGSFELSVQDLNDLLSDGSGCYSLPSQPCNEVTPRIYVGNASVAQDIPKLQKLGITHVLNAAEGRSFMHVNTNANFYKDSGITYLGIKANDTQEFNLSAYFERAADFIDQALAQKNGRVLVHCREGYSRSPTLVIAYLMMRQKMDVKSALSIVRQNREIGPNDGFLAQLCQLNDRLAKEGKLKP
The depositor's hits bear a star.

SMILES	VHR inh color
O=c1/c(=C/c2ccc(-c3ccccc3[N+](=O)[O-])o2)sc2nc3cc(Br)cnc3n12	-31
COC(=O)c1ccc2c(c1)C1C=CCC1C(c1cccc3ccccc13)N2 (stereo not given)	47
COc1cc(OC)cc(C(=O)Nc2sc3c(c2C(N)=O)CCC(C)C3)c1 (stereo not given)	25
Cc1ccc(N(CC(=O)NCc2ccco2)S(=O)(=O)c2ccc(F)cc2)cc1	-2
CCOC(=O)C1=NNC2C(=O)N(c3ccccc3C)C(=O)C12 (stereo not given)	-5
O=c1nc(/C=C/c2ccc(N3CCOCC3)cc2)cc(C(F)(F)F)[nH]1	0
COC(=O)C1C2C(=O)N(c3ccc([N+](=O)[O-])cc3)C(=O)C12c1ccc(Cl)cc1 (stereo not given)	102*
Cc1cccc(Cc2cnc(NC(=O)CCN3C(=O)/C(=C/c4ccccc4Cl)SC3=S)s2)c1	-26
Cc1ccc(/C=C2\C(=O)NC(=S)N(c3ccc(Br)cc3)C2=O)o1	26
Cc1ccc(/C(O)=C/C(=O)C(=O)O)cc1	10
Cn1c(-c2ccc(-c3nc4cnccc4n3C)cc2)nc2cnccc21	71*
CCOC(=O)C1=NNC(C(=O)c2ccccc2)C1c1ccc(Br)cc1 (stereo not given)	0
NC(=O)c1c(N)sc2c1CCCCCCCCCC2	100*
CCc1cc(=O)oc2cc(OCc3ccccc3Cl)ccc12	-4
O=C(COc1ccc(Cl)cc1)N1CCN(C(=O)COc2ccc3ccccc3c2)CC1	2
CCC(C)N1C(=O)C(=O)N(C2CCCCC2)C1=O (stereo not given)	-7
Cc1ccc(S(=O)(=O)Oc2cccc(/C=C3/SC(=S)N(Cc4ccccc4)C3=O)c2)cc1	108*
O=C1NC(=O)N(c2cccc(F)c2)C(=O)/C1=C/c1ccc(N2CCOCC2)o1	37
Cc1ccc(C)c(-c2csc(N)c2C(=O)OC(C)C)c1	8
COC(=O)c1ccc(N2C(=O)CC(N3CCC(O)CC3)C2=O)cc1 (stereo not given)	2
O=C(Nc1ccc(Br)cc1)C1C2C3CCC(C3)C12 (stereo not given)	-9
COc1ccc(-n2cnc3cc(NC(C)=O)ccc32)cc1	97*
O=C(CSc1nc2ccc(Br)cc2c(=O)n1-c1ccccc1)Nc1ccccc1[N+](=O)[O-]	3
C=CCN1C(=O)/C(=C\C=C\c2ccccc2)SC1=S	-26
CC1(C(=O)NCc2cccs2)CC1(Br)Br (stereo not given)	-5
SMILES	VHR inh color
O=C(COc1ccc2ccccc2c1)N1CCN(Cc2ccc3c(c2)OCO3)CC1	6
COc1cc(OC)cc(C(=O)N2CCCC2)c1	-24
O=C(Cn1cc(/C=C2\SC(=O)NC2=O)c2ccccc21)Nc1ccccc1	4
Cc1ccc(NCC(=O)N/N=C\c2ccc(OC(=O)c3ccccc3)cc2)cc1	-10
Cc1ccc(C23CC4CC(CC(C(=O)Nc5ccc(F)cc5F)(C4)C2)C3)cc1	0
CCN(CC)c1ccc(Nc2nc(-c3c(C)nc4ccccn34)cs2)cc1	55
O=C(CSCc1ccccc1)Nc1ccc2c(c1)C(=O)N(c1ccccc1)C2=O	26
Cc1ccc(-n2cc(/C=c3\sc4nc5cc(C)c(C)cc5n4c3=O)cn2)cc1C	3
Cc1cc(/C=N\Nc2ccc([N+](=O)[O-])cn2)c(C)n1-c1ccc(O)cc1	85*
COc1ccc(Oc2ccc(Oc3ccc(OC)cc3)cc2)cc1	-9
COC(=O)c1c(N)sc2c1CCCCCC2	-13
CC1=NN(c2ccccc2)C(=O)/C1=C\c1ccc(N2CCOCC2)c([N+](=O)[O-])c1	16
CCOc1cc(/C=N/n2cnnc2)cc(Cl)c1OCCOc1cc(C)ccc1C(C)C	110*
O=C(NCc1ccccc1)c1ccc(S(=O)(=O)c2ccccc2)cc1	1
O=C1NC(=O)N(c2ccccc2)C(=O)/C1=C\c1cccn1-c1ccc([N+](=O)[O-])cc1	25
Cc1ccn2c(-c3csc(Nc4cccc(O)c4)n3)c(C)nc2c1	67*
COc1cccc(CN2CCN(C(=O)c3cccc4ccccc34)CC2)c1	2
CCOc1cc(/C=C2\SC(N3CCCCCC3)=NC2=O)ccc1O	3
Cc1cc(C)cc(-n2c(C)cc(C=C3SC(=S)NC3=O)c2C)c1	-5
CCN1C(=O)/C(=C/c2ccc(N3CCCC3)cc2)C(=O)NC1=S	33
COc1ccc(S(=O)(=O)N2CCN(C(=O)c3cccc(F)c3)CC2)cc1	-21
COc1ccccc1-c1cc(C(=O)O)c2ccccc2n1	11
Clc1ccc(-c2noc(CCc3ccccc3)n2)cc1	-12
Cc1ccc(C=Nc2cc(C)on2)c(O)c1	-17
COc1ccccc1CN1CCN(Cc2ccco2)CC1	-14
SMILES	VHR inh color
O=C(O)c1cccc2c1NC(c1ccc(Cl)cc1)C1CC=CC21 (stereo not given)	86*
Cc1cc(C)c(NC(=O)C2C3C4CCC(C4)C23)c(C)c1 (stereo not given)	114*
COc1cccc2c1NC(c1cccc3ccccc13)C1CC=CC21 (stereo not given)	88*
C(=Nc1ccccc1-c1nc2ccccc2[nH]1)c1ccco1	-8
Cc1[nH]c2ccccc2c1/C=C/c1nc2ccccc2c(=O)n1-c1cccc([N+](=O)[O-])c1	78*
O=C1NC(=S)N(c2cccc(Cl)c2)C(=O)/C1=C\c1ccc(N2CCCC2)cc1	53
CCOc1c(/C=C(\C#N)C(N)=O)c2ccccc2n1-c1c(Cl)cccc1Cl	-5
O=C1/C(=C/C=C/c2ccccc2)SC(=S)N1CCS(=O)(=O)O	85*
Cc1ccc(/C=C2\SC(=S)N(CCS(=O)(=O)O)C2=O)cc1	63*
COc1ccccc1OCCOc1c(Cl)cc(/C=N/n2cnnc2)cc1OC	2
COc1ccc(-c2cc(C(F)(F)F)n3nc(C(=O)N4CCc5ccccc5C4)cc3n2)cc1	13
CC(=O)N1CCN(CC(C)(C)NS(=O)(=O)c2ccccc2)CC1	-9
Cc1cccc(NC(=O)C2C(c3ccccc3)C2(Cl)Cl)c1C (stereo not given)	-11
COc1ccc(N(CC(=O)N2CCOCC2)S(=O)(=O)c2ccccc2)cc1	2
C=CCN1C(=O)/C(=C\c2ccc(-c3ccc(OC)cc3[N+](=O)[O-])o2)C(=O)NC1=S	6
Cc1ccc(C(=O)Nc2ccccc2)cc1S(=O)(=O)Nc1ccc(NC(=O)c2ccccc2)cc1	-1
COC(=O)c1ccccc1NC(=O)COc1ccc(-c2ccc(C)cc2)cc1	-11
O=[N+]([O-])c1ccc(-c2cn3c(n2)sc2ccccc23)cc1	-11
COC(=O)c1ccc(/C=C2\C(=O)NC(=S)N(c3ccc(Br)cc3C)C2=O)cc1	9
O=S(=O)(N=Nc1c(O)[nH]c2ccccc12)c1ccc2ccccc2c1	-3
O=C(NCc1ccc2c(c1)OCO2)Nc1ccc(Cl)c(Cl)c1	7
CCOC(=O)C1=NNC(C(=O)c2ccccc2)C1c1cccc(Br)c1 (stereo not given)	37
N#C/C(=C\c1ccc(-c2ccc(Br)cc2)o1)C(N)=O	-7
Fc1ccc(OCCOc2ncnc3ccccc23)cc1	-13
Cc1cc(/C=C2\C(=O)NC(=S)N(c3cccc(Br)c3)C2=O)c(C)n1C	-13
C=CCN1C(=O)/C(=C\c2ccc(OCC(=O)O)c(OC)c2)C(=O)NC1=S	7
